# Results from PubChem BioAssay (NCI).
# This is part of a sample that, as a whole, favours compounds with a hit. Of some 83,000 tested, about 20% had one in any assay.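 48-hour exposure, single concentration, 96-well plates; percent growth endpoint where 0 means no net growth. Active: below 10.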 The source made the active and inactive calls.
# Test system: HOP-92 NSCLC
# Assay: NCI-60 one-dose screen, 48 h (100 = growth as untreated, 0 = no growth, -100 = all killed)
# Settings: 10 µM
row,Structure (SMILES),growth
1,C[n+]1c2ccccc2nc2ccccc21,-10.7% (active)
2,C=CCn1c(SCC(=O)Nc2ccc(C(=O)/C=C/c3ccc(OC)cc3)cc2)nnc1-c1ccc(OC)c(OC)c1,83.2% (inactive)
3,Cc1n[nH]c(C)c1N=Nc1cccc2c1C(=O)c1ccccc1C2=O,92.6% (inactive)
4,CC[C@H]1OC(=O)[C@H](C)[C@@H](O[C@H]2C[C@@](C)(OC)[C@@H](O)[C@H](C)O2)[C@H](C)[C@@H](O[C@@H]2O[C@H](C)C[C@H](N(C)C)[C@H]2O)[C@](C)(OC)C/C(C)=C2/O[C@@]1(C)C=C2C,36.3% (inactive)
5,CCOC(=O)CN(c1sc(C)c(C)c1C(=O)OCC)S(=O)(=O)c1ccc(C)cc1,85.2% (inactive)
6,Cc1noc(C)c1CSc1ccccc1C(=O)N1CCN(c2cccc(C(F)(F)F)c2)CC1,68.1% (inactive)
7,O=C(CCCSc1nc(-c2ccccc2)cc(-c2ccc(Cl)cc2)n1)NO,32.9% (inactive)
8,O=C(Nc1ccc(F)cc1)c1cc2ccccc2cc1O,2.82% (active)
9,COc1ccc(-c2cc(-c3ccccc3)nc(SCCCCCCC(=O)NO)n2)cc1,49.3% (inactive)
10,COc1cc2c(cc1NC(=O)C(F)(F)F)-c1ccc(NC(=O)C(F)(F)F)cc1C2,90.3% (inactive)
11,S=C(NCc1ccccc1)NCc1ccccc1,99.3% (inactive)
12,NNC(=O)Oc1c(Cl)cc(Cl)cc1[N+](=O)[O-],115% (inactive)
13,Cc1c(Cl)cccc1NC(=O)CN1CCOCC1,118% (inactive)
14,O=C1c2ccccc2C(=O)N1CCCCNc1ccccc1,106% (inactive)
